OvCa metastasis = blocks SKOV3ip1 adhesion and invasion in omental model | SKOV3ip1-GFP adhesion/invasion on 3D omental model, fluorescence | Potency, µM (top dose mostly 45.8 µM), without a hit: top-dose activity change, negative = inhibition, usual class: inhibitors | 46,000 compounds, 0.1% hits;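 further: potency means the concentration at half of the fitted maximal effect; plate controls were DMSO wells for no effect and tomatine positive control wells for full effect; nearly all actives have a fitted effect of over 65% in size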
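A 3D layer of primary human omental fibroblasts, mesothelial cells, fibronectin and collagen I, grown 48 hr, received SKOV3ip1-GFP cells in serum-free medium plus compounds at 0.36-46 umol/L. After 2 hr RT and 16 hr 37 C, fixed adherent GFP cells were counted; normalized to DMSO and tomatine.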
GALK inh = inhibitors of human galactokinase (GALK); recombinant GALK, Kinase-Glo ATP luminescence, 1 h; Potency, µM (titrated, usually from 57.5 µM), without a hit: at the top dose activity, negative = inhibition, actives largely listed as inhibitors; 44,000 tested, under 10 active; AID 1347072;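 further: plate controls were full GALK reaction for no effect and reaction lacking GALK for full effect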
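Compounds were pinned into ATP buffer, then GALK-galactose mix was added (final 5 nM enzyme, 35 uM ATP, 100 uM galactose, pH 8.0). After 1 h at room temperature, Kinase-Glo Plus was added and luminescence read.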
GPR32 ag = activates human resolvin D1 receptor GPR32; O75388; CHO-K1 GPR32 beta-arrestin PathHunter luminescence, 90 min; zero percent set by DMSO-only wells; activation, % at 76.9 µM; 48,000 compounds, 2.5% hits; AID 1346428;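 active means activation of at least 60% and not above a set upper limit, about 1 call in 100 departs from these limits; inconclusive means activation of 40% to 60%, or above that upper limit; inactive means activation under 40%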; further: 0% is about no effect
Target sequence (O75388 whole entry, looked up): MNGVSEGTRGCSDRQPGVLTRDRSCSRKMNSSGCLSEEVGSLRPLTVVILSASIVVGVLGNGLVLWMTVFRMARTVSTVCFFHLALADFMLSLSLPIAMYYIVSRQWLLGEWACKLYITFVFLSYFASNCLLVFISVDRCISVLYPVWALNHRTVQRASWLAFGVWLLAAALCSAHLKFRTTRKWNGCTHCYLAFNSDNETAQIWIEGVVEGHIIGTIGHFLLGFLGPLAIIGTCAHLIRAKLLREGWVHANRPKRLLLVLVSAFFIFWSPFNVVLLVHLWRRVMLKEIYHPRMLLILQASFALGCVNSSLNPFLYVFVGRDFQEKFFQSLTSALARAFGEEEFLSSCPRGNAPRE
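Agonism was scored as beta-arrestin recruitment to ProLink-fused GPR32 in stably transfected CHO-K1 cells, giving a chemiluminescent beta-Gal signal; compounds were incubated 90 min at 37 °C.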
NTMT1 inhibitor = inhibitors of human N-terminal methyltransferase NTMT1; 59,000 compounds, 2.5% hits; NTMT1 MTase-Glo SAH luminescence, purified enzyme; Potency, µM (doses to about 114 µM), for the others: at the top dose activity change, negative = inhibition, usual class: inhibitors; Q9BV86;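 further: potency means the concentration at half of the fitted maximal effect; plate controls were DMSO vehicle for no effect and no enzyme for full effect; nearly all actives have a fitted effect of over 65% in size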
B2AR arrestin ag = agonists recruiting beta-arrestin to human beta2-adrenergic receptor. 44,000 tested, under 10 active. P07550. HTLA Tango cells, beta-arrestin recruitment, luciferase luminescence, 18 h. AID 1347077. Potency, µM (titrated, usually from 46.1 µM), usual class: activators;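 further: potency means the concentration at half of the fitted maximal effect; 0% = DMSO and full agonism = EC100 isoproterenol or metaproterenol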
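Ligand-induced beta-arrestin recruitment to recombinant beta2-AR is measured via a tTA-driven luciferase reporter in Tango cells after 18 hr compound exposure at 37 degrees C. Concentrations span up to 46 microM.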
TSG101-PTAP inh = inhibitors of HIV-1 PTAP binding to human TSG101, validation; 44,000 tested, under 10 active; Potency, µM (titrated, usually from 115 µM), most hits filed as inhibitors; Fluorescence polarization, FITC-PTAP peptide/Tsg101, 20 min; Q99816; AID 1347069; further: potency means the concentration at half of the fitted maximal effect; 0% is about no effect
Target sequence (Q99816 whole entry, looked up): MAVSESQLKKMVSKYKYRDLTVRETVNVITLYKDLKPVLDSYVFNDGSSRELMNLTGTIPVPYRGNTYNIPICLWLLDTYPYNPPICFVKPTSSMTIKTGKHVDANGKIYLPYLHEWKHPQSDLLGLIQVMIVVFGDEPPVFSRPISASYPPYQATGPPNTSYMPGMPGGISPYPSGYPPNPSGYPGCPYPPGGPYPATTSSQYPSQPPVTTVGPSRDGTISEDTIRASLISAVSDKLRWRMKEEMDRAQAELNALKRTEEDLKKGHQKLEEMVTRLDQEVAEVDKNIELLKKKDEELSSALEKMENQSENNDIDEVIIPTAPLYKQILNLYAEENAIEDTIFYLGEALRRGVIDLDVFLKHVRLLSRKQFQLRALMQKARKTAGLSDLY
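The Tsg101 binding domain, at 10 uM final, is mixed with compound and a FITC peptide bearing the PTAP motif (50 nM final). After 20 min at r.t., polarization is measured; actives defined by CRC class, efficacy cut-off 60% inhibition.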
DYRK1A inh = inhibitors of human DYRK1A kinase | shares compounds with NTMT1 inhibitor | 100 compounds, 80% hits | recombinant DYRK1A, Kinase-Glo ATP depletion luminescence | Potency, µM (top dose mostly 76.9 µM), inactives show at the top dose activity change, negative = inhibition, most hits filed as inhibitors
Sfp qHTS opt = inhibitors of Bacillus subtilis Sfp PPTase, optimization followup; shares compounds with NTMT1 inhibitor; purified Sfp PPTase enzyme activity, qHTS; Potency, µM (top dose mostly 114 µM), for inactives: at the highest dose activity change, negative = inhibition, actives largely listed as inhibitors; 230 compounds, 78% hits; AID 540350
HM489 growth = Sfp PPTase inhibitors: growth inhibition of B. subtilis HM489. Potency, µM (top dose mostly 114 µM), without a hit: at the highest dose activity change, negative = inhibition, actives largely listed as inhibitors. shares compounds with NTMT1 inhibitor. 220 compounds, 50% hits. B. subtilis HM489 (acpS-) growth, BacTiter-Glo, 5 h
Sfp PPTase gel = inhibits B. subtilis Sfp PPTase in gel assay. shares compounds with NTMT1 inhibitor. AID 540355. purified Sfp PPTase, gel-based product detection. Potency, µM (doses to about 250 µM), without a hit: at the highest dose activity change, negative = inhibition, actives largely listed as inhibitors. 220 compounds, 54% hits
Sfp inh SAR2 = Sfp phosphopantetheinyl transferase inhibition, SAR round 2; Potency, µM (top dose mostly 57.1 µM), for inactives: top-dose activity change, negative = inhibition, hits mostly inhibitors; 230 compounds, 87% hits; shares compounds with NTMT1 inhibitor; purified Sfp enzyme, PPTase activity, qHTS; AID 602370
HSD17B4 inh = HSD17B4 (human) inhibition, HPGD counter-screen; shares compounds with NTMT1 inhibitor; purified HSD17B4, estradiol/NAD+, NADH fluorescence; Potency, µM (series often up to 57.1 µM), for the others: top-dose activity change, negative = inhibition, actives largely listed as inhibitors; 230 compounds, 10% hits
ALDH1A1 inh = inhibits human ALDH1A1, off-target for HPGD inhibitors; shares compounds with NTMT1 inhibitor; recombinant ALDH1A1, NADH fluorescence, propionaldehyde/NAD+; Potency, µM (top dose mostly 57.1 µM), without a hit: at the top dose activity change, negative = inhibition, most hits filed as inhibitors; 230 compounds, 93% hits
NNMT counter = human NNMT inhibition, NTMT1 counter-screen. AID 1645878. 120 compounds, 10% hits. shares compounds with NTMT1 inhibitor. NNMT MTase-Glo luminescence, SAH detection. Potency, µM (highest dose often 57.1 µM), without a hit: at the top dose activity, negative = inhibition, hits mostly inhibitors
Active calls of the source: *; [ ] = another dose, or the depositor's remark. A selection: hits, their analogues and other compounds. The true share with any hit is near 3.8%. Unless noted, the call rests on the fitted dose curve; in most records, active means well fitted curve in the direction sought with a large enough effect; inconclusive means small, poorly fitted or top-dose-only effect, or another doubt; inactive means no such curve, though single readings can be large; an effect the other way counts as inactive or inconclusive.

Screening Cc1cccc(NC(=O)Nc2ccc(F)cc2)n1 returned OvCa metastasis 2%, GALK inh 2%, GPR32 ag -11, NTMT1 inhibitor -3%, B2AR arrestin ag inactive and TSG101-PTAP inh inactive.
For CC(=O)NCc1cccc(OC[C@@H](O)CNCCc2ccc(NS(=O)(=O)c3ccccc3)cc2)c1 the results were NTMT1 inhibitor 6%[57.5 µM].
For Cc1cc2ccccc2n1-c1ccc(C(=O)N2CCC(C(=O)NCc3ccc(F)cc3)CC2)s1 the results were OvCa metastasis -21%, GALK inh -2%, GPR32 ag -9, NTMT1 inhibitor 3%, B2AR arrestin ag inactive and TSG101-PTAP inh inactive.
For CCC(CC)C(=O)Nc1cc(-c2ccccc2F)nn1-c1ccccc1 the results were OvCa metastasis 5%, GALK inh 0%, GPR32 ag -18, NTMT1 inhibitor 3%, B2AR arrestin ag inactive and TSG101-PTAP inh inactive.
`Cc1cc(C)nc(NC(=S)N2CCN(c3cc(F)cc(F)c3)CC2)c1` gave Sfp qHTS opt 6.6µM*, HM489 growth 37µM*, Sfp PPTase gel 10µM* and Sfp inh SAR2 1.3µM*.
Screening CC(C)(C)CC(C)(C)c1ccc(OCC(=O)Nc2ccc(S(=O)(=O)Nc3ncccn3)cc2)cc1 returned OvCa metastasis 2%, GALK inh 0%, GPR32 ag -3, NTMT1 inhibitor -1%, B2AR arrestin ag inactive and TSG101-PTAP inh inactive.
For CCCCCCOc1ccc(C2C(=O)N(C3CCCCC3)CC(=O)N2CCCC)cc1 (stereo unspecified) the results were OvCa metastasis 9%, GALK inh 1%, GPR32 ag -23, NTMT1 inhibitor 21%, B2AR arrestin ag inactive and TSG101-PTAP inh inactive.
`COc1ccc(NC(=S)N2CCN(c3cccc(C(F)(F)F)c3)CC2)nc1` gave NTMT1 inhibitor inconclusive, Sfp qHTS opt inconclusive, HM489 growth 7%, Sfp PPTase gel -64%, Sfp inh SAR2 inconclusive, HSD17B4 inh -15% and ALDH1A1 inh 3.4µM*.
Screening COc1ccc(O)cc1 returned GPR32 ag 8 and NTMT1 inhibitor 14%[57.5 µM].
Cc1cc(C)nc(NC(=S)N2CCN(c3cc(C#N)cc(C#N)c3)CC2)c1 was read as NTMT1 inhibitor inconclusive, Sfp qHTS opt 2.4µM*, HM489 growth 93%, Sfp PPTase gel -73%, Sfp inh SAR2 0.65µM*, HSD17B4 inh -13% and ALDH1A1 inh 17µM*.
Screening CCN(Cc1sccc1C)c1ncnc2ccc(-c3ccc4c(c3)OCO4)cc12 returned NTMT1 inhibitor inconclusive and DYRK1A inh 1.2µM*.
`COc1ccccc1NC(=O)Cn1nnc(C(=O)NCc2ccc3c(c2)OCO3)c1N` gave OvCa metastasis inactive, GALK inh 0%, GPR32 ag 42, NTMT1 inhibitor 5%, B2AR arrestin ag inactive and TSG101-PTAP inh inactive.
Cc1cc(C)nc(NC(=S)N2CCN(c3ccsc3)CC2)c1 was read as Sfp qHTS opt 5.9µM*, HM489 growth inconclusive, Sfp PPTase gel -77%, Sfp inh SAR2 8.1µM*, HSD17B4 inh inconclusive and ALDH1A1 inh 22µM*.
`FC(F)(F)c1cccc(N2CCN(C(=S)Nc3cccnc3)CC2)c1` gave NTMT1 inhibitor inconclusive, Sfp qHTS opt inconclusive, HM489 growth inconclusive, Sfp PPTase gel -57%, Sfp inh SAR2 41µM*, HSD17B4 inh -19% and ALDH1A1 inh 11µM*.
Screening FC(F)(F)C(Cl)Br (stereo unspecified) returned GPR32 ag -8 and NTMT1 inhibitor 12%[57.5 µM].
For Cc1cc(C)nc(NC(=S)N2CCN(c3cc(Cl)c(Cl)cc3Cl)CC2)c1 the results were NTMT1 inhibitor inconclusive, Sfp qHTS opt 4.7µM*, HM489 growth inconclusive, Sfp PPTase gel 5µM*, Sfp inh SAR2 3.2µM*, HSD17B4 inh -22% and ALDH1A1 inh 22µM*.
For Cc1cc(C)nc(NC(=S)N2CCN(c3ccc4c(c3)OCO4)CC2)c1 the results were NTMT1 inhibitor 28µM*, Sfp qHTS opt 9.4µM*, HM489 growth 6%, Sfp PPTase gel 0.63µM*, Sfp inh SAR2 14µM*, HSD17B4 inh inconclusive and ALDH1A1 inh 4.3µM*.

Screening data (PubChem BioAssay)
